Inconclusive results are not listed. Where a call stands in place of a potency, no number is given. The source made the active and inactive calls. Unless noted, the call rests on the fitted dose curve; in most records, active means well fitted curve in the direction sought with a large enough effect; inconclusive means small, poorly fitted or top-dose-only effect, or another doubt; inactive means no such curve, though single readings can be large; an effect the other way counts as inactive or inconclusive.
Tests used:
[1] = target: Cytochrome P450 1A2 (Homo sapiens) (UniProt P05177); assay: p450-cyp1a2 (AID 410; calls by dose curve; further: potency means the concentration at half of the fitted maximal effect)
Method in brief: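 Luminescent demethylation readout: Luciferin-ME (100uM, equal to Km) turned over by 20nM CYP1A2 for 60 min at room temperature after NADPH regeneration addition, following 10 min compound preincubation. Normalization used 57 uM furafylline as full inhibition.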

[2] = target: Mitogen-activated protein kinase 10 (Mus musculus) (UniProt Q61831); assay: JNK3 AlphaScreen Assay (AID 530; active means well fitted curve in either direction with a large enough effect, not every such curve was filed as active;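 further: kinase came from lysate of stimulated human HepG2 cells; signal reports phosphorylation of biotinylated GST-cJun 1-79 at Ser73 with 10 µM ATP; series mostly up to about 57 µM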)
Method in brief: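 Activity was read by AlphaScreen after JNK3-containing HepG2 lysate (cytokine pre-activated) phosphorylated biotinylated GST-cJun with 10 uM ATP at room temperature. Phospho-Ser73 cJun antibody with Protein-A acceptor beads provided detection.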

[3] = target: 3',5'-cyclic-AMP phosphodiesterase 4B (Homo sapiens) (UniProt Q07343); assay: qHTS Assay for Inhibitors of PDE-IV (AID 607; active means well fitted activation curve with a large enough effect in the main read-out, with a control signal flat, not every such curve was filed as active)
Method in brief: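 Live HEK293 cells with a modified cyclic nucleotide-gated (CNG) channel report intracellular cAMP via membrane-potential dye fluorescence (ex 535/em 590 nm). Endogenous PDE-IV was targeted. Compounds were tested at up to 22.9 uM final; RO 20-1724 100 uM served as control.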

[4] = target: Cytochrome P450 3A4 (Homo sapiens) (UniProt P08684); assay: qHTS Assay for Inhibitors and Substrates of Cytochrome P450 3A4 (AID 884); further: potency means the concentration at half of the fitted maximal effect; nearly all actives have a fitted effect of over 50% in size
Method in brief: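 Luminescent readout of luciferin produced by CYP3A4 (20 nM) dealkylation of Luciferin-PPXE, 25 uM (its KM). NADPH-driven reaction ran 60 min at RT after 10 min compound preincubation; data scaled to 57 uM ketoconazole as 100% inhibition.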

[5] = target: Cytochrome P450 3A4 (Homo sapiens) (UniProt P08684); assay: qHTS Assay for Activators of Cytochrome P450 3A4 (AID 885); further: nearly all actives have a fitted effect of over 65% in size
Method in brief: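 Using 20nM recombinant human CYP3A4 in potassium phosphate (200mM), substrate Luciferin-PPXE at 25uM, luminescent luciferin detection followed a 60-min RT NADPH reaction; data scaled to 57 uM ketoconazole.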

[6] = target: Cytochrome P450 2C9 (Homo sapiens) (UniProt P11712); assay: qHTS Assay for Inhibitors and Substrates of Cytochrome P450 2C9 (AID 883); further: potency means the concentration at half of the fitted maximal effect; nearly all actives have a fitted effect of over 60% in size
Method in brief: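 Signal: luciferase luminescence reporting luciferin produced by CYP2C9. Conditions: 10nM enzyme, Luciferin-H 100uM at KM, 25mM KPO4, 37C, 60 min NADPH-driven reaction. Reference: 57uM sulphaphenazole as 100% inhibition.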

[7] = target: Cytochrome P450 2C19 (Homo sapiens) (UniProt P33261); assay: qHTS Assay for Inhibitors and Substrates of Cytochrome P450 2C19 (AID 899); further: nearly all actives have a fitted effect of over 60% in size; further: potency means the concentration at half of the fitted maximal effect
Method in brief: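 Signal comes from luciferase acting on luciferin released by CYP2C19-mediated hydroxylation of Luciferin-H EGE, 10uM (KM). Assay mix: 5nM enzyme, 50mM KPO4; 60 min at 37C with NADPH regeneration. Data normalized against 57uM ketoconazole.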

[8] = target: Cytochrome P450 2D6 (Homo sapiens) (UniProt P10635); assay: qHTS Assay for Inhibitors and Substrates of Cytochrome P450 2D6 (AID 891);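 further: luciferin methyl ether substrate demethylated by CYP2D6 with NADPH regeneration; nearly all actives have a fitted effect of over 60% in size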
Method in brief: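 Luminescent read-out of luciferin formed by 5 nM human CYP2D6 demethylating 30 uM Luciferin-ME EGE (Km level) over 60 min at room temperature after NADPH regeneration addition. Data normalized to full inhibition by 1.43 uM quinidine.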

Chain of Cytochrome P450 3A4 (Homo sapiens) (P08684 whole entry, looked up): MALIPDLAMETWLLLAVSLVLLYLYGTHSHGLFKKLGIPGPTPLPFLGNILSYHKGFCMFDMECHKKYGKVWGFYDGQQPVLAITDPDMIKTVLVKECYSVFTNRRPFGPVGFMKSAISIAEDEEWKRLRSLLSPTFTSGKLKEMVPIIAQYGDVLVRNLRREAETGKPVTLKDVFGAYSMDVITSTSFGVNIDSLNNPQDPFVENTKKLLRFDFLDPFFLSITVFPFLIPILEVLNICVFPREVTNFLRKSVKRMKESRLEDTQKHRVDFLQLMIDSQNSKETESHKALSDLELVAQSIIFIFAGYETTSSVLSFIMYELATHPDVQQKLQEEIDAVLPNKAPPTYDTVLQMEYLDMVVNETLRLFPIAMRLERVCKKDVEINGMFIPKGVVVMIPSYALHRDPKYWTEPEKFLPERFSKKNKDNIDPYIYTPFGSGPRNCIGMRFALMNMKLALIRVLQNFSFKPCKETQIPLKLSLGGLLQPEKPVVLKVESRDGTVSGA
Chain of 3',5'-cyclic-AMP phosphodiesterase 4B (Homo sapiens) (Q07343 whole entry, looked up): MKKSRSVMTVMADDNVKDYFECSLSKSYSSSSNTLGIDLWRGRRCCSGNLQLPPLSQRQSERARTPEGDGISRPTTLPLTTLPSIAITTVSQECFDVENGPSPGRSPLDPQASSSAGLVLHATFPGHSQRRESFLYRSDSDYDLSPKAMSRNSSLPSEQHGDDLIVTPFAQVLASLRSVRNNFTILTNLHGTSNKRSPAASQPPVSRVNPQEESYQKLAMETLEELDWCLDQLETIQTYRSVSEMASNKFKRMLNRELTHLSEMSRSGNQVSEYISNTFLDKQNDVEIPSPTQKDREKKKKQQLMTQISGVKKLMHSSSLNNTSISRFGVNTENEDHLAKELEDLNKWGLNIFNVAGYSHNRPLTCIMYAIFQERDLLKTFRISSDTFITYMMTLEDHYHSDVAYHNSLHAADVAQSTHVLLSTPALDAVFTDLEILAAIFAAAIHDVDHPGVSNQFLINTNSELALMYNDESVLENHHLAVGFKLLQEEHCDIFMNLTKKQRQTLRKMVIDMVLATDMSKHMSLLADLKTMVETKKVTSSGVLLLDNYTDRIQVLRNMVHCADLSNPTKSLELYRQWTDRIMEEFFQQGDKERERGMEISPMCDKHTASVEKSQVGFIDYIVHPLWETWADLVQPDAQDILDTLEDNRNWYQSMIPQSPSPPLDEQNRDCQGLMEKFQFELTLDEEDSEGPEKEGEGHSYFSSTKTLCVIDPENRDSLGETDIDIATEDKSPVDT
Chain of Cytochrome P450 2C9 (Homo sapiens) (P11712 whole entry, looked up): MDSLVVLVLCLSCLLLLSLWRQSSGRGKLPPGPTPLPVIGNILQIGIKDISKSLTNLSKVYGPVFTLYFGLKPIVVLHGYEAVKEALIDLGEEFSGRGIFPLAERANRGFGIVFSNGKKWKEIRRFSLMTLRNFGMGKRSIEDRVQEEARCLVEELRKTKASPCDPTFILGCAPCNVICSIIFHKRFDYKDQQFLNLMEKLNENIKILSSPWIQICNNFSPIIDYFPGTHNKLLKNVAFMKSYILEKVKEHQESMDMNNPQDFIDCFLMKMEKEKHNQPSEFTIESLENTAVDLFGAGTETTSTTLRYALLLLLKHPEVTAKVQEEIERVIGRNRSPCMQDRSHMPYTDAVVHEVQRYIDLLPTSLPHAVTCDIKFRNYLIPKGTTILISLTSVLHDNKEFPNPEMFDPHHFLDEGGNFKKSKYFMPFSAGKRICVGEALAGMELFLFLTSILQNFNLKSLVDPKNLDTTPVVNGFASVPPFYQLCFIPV
Chain of Cytochrome P450 1A2 (Homo sapiens) (P05177 whole entry, looked up): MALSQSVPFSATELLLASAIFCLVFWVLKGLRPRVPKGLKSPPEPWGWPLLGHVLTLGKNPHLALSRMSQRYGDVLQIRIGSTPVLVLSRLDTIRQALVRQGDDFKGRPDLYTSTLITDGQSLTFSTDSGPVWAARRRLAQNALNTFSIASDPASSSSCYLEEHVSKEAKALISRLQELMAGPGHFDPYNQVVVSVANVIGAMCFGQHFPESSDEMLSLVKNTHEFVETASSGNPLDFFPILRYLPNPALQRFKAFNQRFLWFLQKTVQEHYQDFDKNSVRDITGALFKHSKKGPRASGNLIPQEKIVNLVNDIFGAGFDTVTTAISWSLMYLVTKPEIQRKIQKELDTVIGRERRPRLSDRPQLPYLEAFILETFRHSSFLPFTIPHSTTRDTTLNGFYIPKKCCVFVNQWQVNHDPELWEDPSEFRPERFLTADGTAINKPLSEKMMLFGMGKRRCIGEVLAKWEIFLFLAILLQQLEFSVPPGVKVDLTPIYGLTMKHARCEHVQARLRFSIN
Chain of Cytochrome P450 2C19 (Homo sapiens) (P33261 whole entry, looked up): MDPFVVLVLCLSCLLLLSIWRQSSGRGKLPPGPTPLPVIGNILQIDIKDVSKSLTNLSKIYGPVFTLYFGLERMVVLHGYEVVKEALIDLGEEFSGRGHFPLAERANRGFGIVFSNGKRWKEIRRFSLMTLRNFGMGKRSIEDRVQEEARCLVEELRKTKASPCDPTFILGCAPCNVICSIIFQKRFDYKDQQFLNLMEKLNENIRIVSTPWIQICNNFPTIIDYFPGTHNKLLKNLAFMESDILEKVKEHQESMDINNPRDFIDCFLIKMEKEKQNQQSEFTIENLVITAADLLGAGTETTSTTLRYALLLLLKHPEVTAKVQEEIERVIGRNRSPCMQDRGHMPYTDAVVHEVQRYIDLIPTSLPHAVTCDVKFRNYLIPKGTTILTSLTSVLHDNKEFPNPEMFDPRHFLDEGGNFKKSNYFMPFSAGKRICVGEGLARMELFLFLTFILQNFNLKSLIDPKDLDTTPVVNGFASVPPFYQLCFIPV
Chain of Cytochrome P450 2D6 (Homo sapiens) (P10635 whole entry, looked up): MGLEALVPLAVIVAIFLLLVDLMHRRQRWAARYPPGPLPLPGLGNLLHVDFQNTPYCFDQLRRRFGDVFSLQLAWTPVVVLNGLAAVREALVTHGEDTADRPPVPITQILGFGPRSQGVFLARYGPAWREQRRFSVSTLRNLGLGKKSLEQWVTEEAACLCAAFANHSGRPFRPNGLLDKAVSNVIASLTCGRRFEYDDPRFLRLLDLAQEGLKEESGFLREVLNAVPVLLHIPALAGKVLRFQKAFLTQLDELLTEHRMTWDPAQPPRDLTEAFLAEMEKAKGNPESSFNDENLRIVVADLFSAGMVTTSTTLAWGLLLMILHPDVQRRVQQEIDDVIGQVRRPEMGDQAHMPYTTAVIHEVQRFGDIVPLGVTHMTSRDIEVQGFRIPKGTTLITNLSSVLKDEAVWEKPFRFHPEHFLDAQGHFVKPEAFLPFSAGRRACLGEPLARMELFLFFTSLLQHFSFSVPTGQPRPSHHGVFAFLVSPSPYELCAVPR

Structure (SMILES) | Potency [1] | Potency [2] | Potency [3] | Potency [4] | Potency [5] | Potency [6] | Potency [7] | Potency [8]
CCC[C@@H]1C[C@@]1(CCC)C(NC(=O)c1cccs1)c1ccc(Cl)cc1 (some centres not stated) | 10 µM (active) | inactive | inactive | 6.31 µM (active) | inactive | – | – | –
COC(=O)[C@@]1(Cc2ccc(F)cc2)[C@H]2c3cc(C(=O)N4CCCC4)n(Cc4ccc(Cl)c(C(F)(F)F)c4)c3C[C@H]2CN1C(=O)c1ccccc1 | inactive | inactive | inactive | 2.51 µM (active) | inactive | – | – | –
COC(=O)[C@@]1(Cc2ccc(F)cc2)[C@H]2c3cc(C(=O)N4CCCC4)n(Cc4c(CO)[nH]cc(C)c4=O)c3C[C@H]2CN1C(=O)c1ccccc1 | 20 µM (active) | inactive | inactive | 2 µM (active) | inactive | – | – | –
C[C@@H](C(=O)Cc1ccc2ccccc2c1)[C@@H]1C[C@@]1(C)[C@@H](NP(=O)(c1ccccc1)c1ccccc1)c1ccccc1 | 10 µM (active) | inactive | inactive | – | inactive | 3.16 µM (active) | – | –
Cc1ccc(CNC(=O)[C@H]2C[C@@H]2[C@H](NP(=O)(c2ccccc2)c2ccccc2)c2ccccc2)c(F)c1F | inactive | inactive | inactive | 0.316 µM (active) | inactive | – | – | –
COC(=O)[C@@]1(Cc2ccccc2)[C@H]2c3cc(C(=O)N4CCCC4)n(Cc4ccc(S(C)(=O)=O)cc4)c3C[C@H]2CN1C(=O)c1ccccc1 | inactive | inactive | inactive | 3.16 µM (active) | inactive | – | – | –
CC1(C)C(=O)C(c2ccccc2)=C2CN3C(=O)N(CCc4ccccc4)C(=O)C3(Cc3ccc(C(F)(F)F)cc3)C=C21 (configuration not stated) | inactive | inactive | inactive | 2 µM (active) | inactive | – | – | –
CNC(=O)[C@H](C)[C@H]1C[C@]1(C)[C@H](NC(=O)OCc1ccccc1)c1ccccc1 | 20 µM (active) | inactive | inactive | 2 µM (active) | inactive | – | – | –
CCCC1(C(=O)OC)C=C2C(=C(c3ccccc3)C(=O)C2C)CN1 (configuration not stated) | 15.8 µM (active) | inactive | inactive | – | inactive | 5.01 µM (active) | 7.94 µM (active) | –
CC1(C)C(=O)C(c2ccccc2)=C2CN3C(=O)N(CCc4ccccc4)C(=O)C3(Cc3ccccc3)C=C21 (configuration not stated) | 6.31 µM (active) | inactive | inactive | 2 µM (active) | inactive | – | – | –
CCCC[C@H]1C[C@@H]1[C@@H]1N(P(=O)(c2ccccc2)c2ccccc2)C[C@@](O)(c2ccccc2)CC12CC2 | inactive | inactive | inactive | 2 µM (active) | inactive | – | – | –
CCCCCCN(C(=O)CCCCCN1C(=O)NC(c2ccc(-c3ccccc3)cc2)C(C(=O)OCc2ccccc2)=C1C)C(C(=O)NCCCC)c1ccc(OCC(=O)OC)c(C(=O)OC)c1 (configuration not stated) | 12.6 µM (active) | inactive | inactive | – | – | 0.158 µM (active) | inactive | inactive
COC(=O)[C@@]1(Cc2ccc(F)cc2)[C@H]2c3cc(C(=O)N4CCCC4)n(CCc4c[nH]c5ccccc45)c3C[C@H]2CN1C(=O)c1ccccc1 | inactive | inactive | inactive | – | inactive | 2.51 µM (active) | – | –
COC(=O)Cn1c(C(=O)N2CCCC2)cc2c1C[C@H]1CN(C(=O)c3ccccc3)[C@@](Cc3ccc(F)cc3)(C(=O)OC)[C@@H]21 | 15.8 µM (active) | inactive | inactive | 3.16 µM (active) | inactive | – | – | –
C[C@@H](C(=O)Nc1ccc2ccccc2c1)[C@@H]1C[C@@]1(C)[C@@H](NC(=O)OCc1ccccc1)c1ccccc1 | 15.8 µM (active) | inactive | inactive | 7.94 µM (active) | inactive | – | – | –
C[C@@H](C(=O)Nc1ccc2ccccc2c1)[C@H]1C[C@]1(C)[C@H](NC(=O)c1cnccn1)c1ccccc1 | 25.1 µM (active) | inactive | inactive | 0.631 µM (active) | inactive | – | – | –
Cc1nn(C)c(Cl)c1S(=O)(=O)N[C@@H](c1ccccc1)[C@]1(C)C[C@H]1[C@@H](C)C(=O)Nc1ccc2ccccc2c1 | 5.01 µM (active) | inactive | inactive | 1.26 µM (active) | inactive | – | – | –
COC(=O)[C@@]1(Cc2ccc(F)cc2)[C@H]2c3cc(C(=O)N4CCCC4)n(Cc4ccccn4)c3C[C@H]2CN1C(=O)c1ccccc1 | 20 µM (active) | inactive | inactive | – | inactive | 2 µM (active) | – | –
C=C(CC1([C@@H](NP(=O)(c2ccccc2)c2ccccc2)[C@H]2C[C@@H]2CCCC)CC1)c1cccc(OC)c1 | 12.6 µM (active) | inactive | inactive | 2.51 µM (active) | inactive | – | – | –
COC(=O)C1(Cc2ccccc2)C=C2C(=C(C(C)C)C(=O)C2C)CN1 (configuration not stated) | 15.8 µM (active) | inactive | inactive | 7.94 µM (active) | inactive | – | – | –
COCC1C2CC[C@H]3C(OCc4ccc(OC)cc4)OC[C@]4(C)[C@H]3C2=C(CN4C(=O)OC(C)(C)C)[C@H](C)C1COC (some centres not stated) | 15.8 µM (active) | inactive | inactive | 1.58 µM (active) | inactive | – | – | –
COC(=O)[C@@]1(Cc2ccc(OC)cc2)[C@H]2c3cc(C(=O)N4CCCC4)n(Cc4ccc(C(F)(F)F)nc4)c3C[C@H]2CN1C(=O)c1ccccc1 | inactive | inactive | inactive | 3.16 µM (active) | inactive | – | – | –

From PubChem BioAssay (NCATS)
